Several values for one entry are separate records, joined by “and”; a condition that tells them apart may be missing. Identical values can stand only once.
Experiments:
Conditions in all cases: Compound concentration 20.0 uM
[1] = molecular target: Tyrosine-protein kinase ABL1 (Homo sapiens) (UniProt P00519)
[2] = molecular target: Bromodomain-containing protein 4 (Homo sapiens) (UniProt O60885)
[3] = molecular target: Cyclin-dependent kinase 2 (Homo sapiens) (UniProt P24941)
[4] = molecular target: Casein kinase I isoform delta (Homo sapiens) (UniProt P48730)
[5] = molecular target: Glycogen synthase kinase-3 beta (Homo sapiens) (UniProt P49841)
[6] = molecular target: Mitogen-activated protein kinase 1 (Homo sapiens) (UniProt P28482)
[7] = molecular target: T1, Aurora kinase A (Homo sapiens) (UniProt O14965)
T1 sequence (whole entry): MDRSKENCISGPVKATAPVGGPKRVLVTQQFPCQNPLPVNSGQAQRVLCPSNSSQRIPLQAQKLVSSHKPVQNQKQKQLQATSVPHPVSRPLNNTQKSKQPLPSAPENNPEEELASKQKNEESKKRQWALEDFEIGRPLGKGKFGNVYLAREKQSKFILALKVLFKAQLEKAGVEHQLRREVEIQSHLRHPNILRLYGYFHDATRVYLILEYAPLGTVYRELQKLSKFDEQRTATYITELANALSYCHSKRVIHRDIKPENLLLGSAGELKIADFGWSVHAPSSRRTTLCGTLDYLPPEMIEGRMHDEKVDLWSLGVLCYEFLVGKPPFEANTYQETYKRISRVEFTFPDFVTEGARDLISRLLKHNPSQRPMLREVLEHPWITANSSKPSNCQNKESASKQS

[8] = molecular target: T2, Transcription intermediary factor 1-alpha (Homo sapiens) (UniProt O15164)
T2 sequence (whole entry): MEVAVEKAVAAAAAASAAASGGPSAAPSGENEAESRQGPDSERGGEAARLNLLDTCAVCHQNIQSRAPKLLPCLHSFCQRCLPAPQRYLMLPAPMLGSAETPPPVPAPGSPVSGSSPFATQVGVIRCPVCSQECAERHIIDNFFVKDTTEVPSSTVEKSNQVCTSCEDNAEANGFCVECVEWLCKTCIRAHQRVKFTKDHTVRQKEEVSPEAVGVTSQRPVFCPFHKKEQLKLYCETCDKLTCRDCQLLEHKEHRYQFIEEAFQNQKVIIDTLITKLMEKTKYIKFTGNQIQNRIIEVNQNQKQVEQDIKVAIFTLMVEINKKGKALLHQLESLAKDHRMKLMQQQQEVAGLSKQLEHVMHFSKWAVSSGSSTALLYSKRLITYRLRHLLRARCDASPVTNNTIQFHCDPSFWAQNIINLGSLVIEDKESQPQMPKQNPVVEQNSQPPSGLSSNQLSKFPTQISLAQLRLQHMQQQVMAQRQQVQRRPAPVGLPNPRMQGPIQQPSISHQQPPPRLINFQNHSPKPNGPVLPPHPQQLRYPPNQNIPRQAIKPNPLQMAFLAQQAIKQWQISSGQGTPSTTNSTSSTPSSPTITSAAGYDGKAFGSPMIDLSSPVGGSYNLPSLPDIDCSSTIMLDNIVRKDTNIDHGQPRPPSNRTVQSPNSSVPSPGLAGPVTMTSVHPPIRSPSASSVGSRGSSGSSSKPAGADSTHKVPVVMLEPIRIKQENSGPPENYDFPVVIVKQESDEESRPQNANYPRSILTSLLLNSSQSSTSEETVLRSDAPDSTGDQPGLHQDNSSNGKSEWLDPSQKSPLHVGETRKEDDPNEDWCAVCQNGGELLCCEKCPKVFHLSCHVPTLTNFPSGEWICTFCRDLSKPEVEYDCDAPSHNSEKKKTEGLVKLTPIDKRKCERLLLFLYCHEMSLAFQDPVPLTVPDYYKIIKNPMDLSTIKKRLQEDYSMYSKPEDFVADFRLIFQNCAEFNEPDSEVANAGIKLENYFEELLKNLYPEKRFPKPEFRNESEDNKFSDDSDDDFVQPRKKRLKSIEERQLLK

Tyrosine-protein kinase ABL1 (Homo sapiens), sequence (P00519 whole entry): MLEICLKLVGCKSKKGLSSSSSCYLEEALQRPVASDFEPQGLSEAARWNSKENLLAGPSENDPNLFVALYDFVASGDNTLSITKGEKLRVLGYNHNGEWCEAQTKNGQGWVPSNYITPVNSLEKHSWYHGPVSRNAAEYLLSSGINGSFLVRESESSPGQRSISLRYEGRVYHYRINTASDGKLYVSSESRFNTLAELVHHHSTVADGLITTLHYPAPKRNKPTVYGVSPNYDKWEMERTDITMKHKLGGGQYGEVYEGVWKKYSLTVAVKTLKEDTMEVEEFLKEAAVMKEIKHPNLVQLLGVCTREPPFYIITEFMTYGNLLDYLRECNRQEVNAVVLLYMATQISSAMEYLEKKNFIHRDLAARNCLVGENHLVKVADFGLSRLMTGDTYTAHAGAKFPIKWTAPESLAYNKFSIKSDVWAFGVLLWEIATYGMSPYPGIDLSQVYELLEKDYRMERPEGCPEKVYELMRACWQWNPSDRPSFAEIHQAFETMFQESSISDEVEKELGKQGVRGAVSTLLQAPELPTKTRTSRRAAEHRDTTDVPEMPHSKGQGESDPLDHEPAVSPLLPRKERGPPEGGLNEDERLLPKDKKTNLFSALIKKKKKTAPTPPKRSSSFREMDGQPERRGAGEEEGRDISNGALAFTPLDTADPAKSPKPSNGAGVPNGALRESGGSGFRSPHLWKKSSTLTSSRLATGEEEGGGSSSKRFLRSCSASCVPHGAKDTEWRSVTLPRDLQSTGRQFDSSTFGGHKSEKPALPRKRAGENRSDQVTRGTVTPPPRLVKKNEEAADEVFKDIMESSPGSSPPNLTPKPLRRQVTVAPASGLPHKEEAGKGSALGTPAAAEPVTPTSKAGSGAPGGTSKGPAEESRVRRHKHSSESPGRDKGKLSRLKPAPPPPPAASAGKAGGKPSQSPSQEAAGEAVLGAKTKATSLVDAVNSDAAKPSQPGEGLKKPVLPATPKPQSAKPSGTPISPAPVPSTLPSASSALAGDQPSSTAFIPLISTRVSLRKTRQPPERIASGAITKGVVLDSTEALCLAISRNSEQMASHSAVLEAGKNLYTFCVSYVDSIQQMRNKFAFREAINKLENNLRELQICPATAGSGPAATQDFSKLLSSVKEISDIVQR
Glycogen synthase kinase-3 beta (Homo sapiens), sequence (P49841 whole entry, looked up): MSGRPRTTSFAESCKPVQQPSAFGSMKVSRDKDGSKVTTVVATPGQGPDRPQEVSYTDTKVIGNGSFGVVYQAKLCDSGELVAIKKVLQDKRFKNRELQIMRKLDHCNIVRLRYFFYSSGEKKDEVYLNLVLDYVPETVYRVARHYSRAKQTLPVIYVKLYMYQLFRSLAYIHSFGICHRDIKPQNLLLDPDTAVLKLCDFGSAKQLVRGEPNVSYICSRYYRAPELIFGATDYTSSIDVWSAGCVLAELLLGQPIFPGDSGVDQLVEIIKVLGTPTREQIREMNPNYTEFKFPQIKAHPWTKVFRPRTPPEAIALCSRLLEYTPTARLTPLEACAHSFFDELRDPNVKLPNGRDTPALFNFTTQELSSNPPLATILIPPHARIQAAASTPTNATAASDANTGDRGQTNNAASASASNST
Casein kinase I isoform delta (Homo sapiens), sequence (P48730 whole entry, looked up, canonical isoform): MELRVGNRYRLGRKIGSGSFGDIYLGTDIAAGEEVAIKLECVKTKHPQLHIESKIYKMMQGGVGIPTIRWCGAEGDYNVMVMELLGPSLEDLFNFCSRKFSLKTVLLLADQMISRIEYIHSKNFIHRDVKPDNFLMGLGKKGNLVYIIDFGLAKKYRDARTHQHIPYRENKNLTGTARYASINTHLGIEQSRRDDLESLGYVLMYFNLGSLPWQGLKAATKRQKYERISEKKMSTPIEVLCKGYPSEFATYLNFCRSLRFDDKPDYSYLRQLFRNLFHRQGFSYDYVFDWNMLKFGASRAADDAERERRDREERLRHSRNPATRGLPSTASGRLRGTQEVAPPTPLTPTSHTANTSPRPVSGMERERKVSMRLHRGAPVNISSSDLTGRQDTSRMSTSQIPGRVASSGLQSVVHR
Mitogen-activated protein kinase 1 (Homo sapiens), sequence (P28482 whole entry): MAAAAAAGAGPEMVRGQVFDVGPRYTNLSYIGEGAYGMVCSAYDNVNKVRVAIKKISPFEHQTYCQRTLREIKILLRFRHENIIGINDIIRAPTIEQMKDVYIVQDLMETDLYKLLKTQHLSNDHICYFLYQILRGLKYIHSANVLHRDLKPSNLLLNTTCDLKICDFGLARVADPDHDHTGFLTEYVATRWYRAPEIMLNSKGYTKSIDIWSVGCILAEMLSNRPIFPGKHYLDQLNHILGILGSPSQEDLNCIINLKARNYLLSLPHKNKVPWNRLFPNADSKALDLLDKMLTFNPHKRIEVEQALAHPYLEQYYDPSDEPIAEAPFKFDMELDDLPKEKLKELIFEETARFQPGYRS

C[C@]12CC[C@@H]3c4ccc(O)cc4C[C@@H](CCCCCCCCC[S+]([O-])CCCC(F)(F)C(F)(F)F)[C@H]3[C@@H]1CC[C@@H]2O (stereo not given in full)
ΔTm [1]: -4.09 °C
ΔTm [2]: -2.93 °C
ΔTm [3]: 0 °C
ΔTm [4]: -4.77 °C
ΔTm [5]: 0.72 °C
ΔTm [6]: -12 °C
ΔTm [7]: -0.16 °C

O=C(O)C1=CCCN(CCOC(c2ccc(C(F)(F)F)cc2)c2ccc(C(F)(F)F)cc2)C1
ΔTm [1]: 0.71 °C
ΔTm [2]: -3.83 °C
ΔTm [3]: -0.13 °C
ΔTm [4]: -0.26 °C
ΔTm [5]: -0.54 °C
ΔTm [6]: 0.12 °C
ΔTm [7]: -2.7 °C
ΔTm [8]: 0.08 °C

COc1ccc(N(C(=O)Oc2c(C)cccc2C)c2ccnc(Nc3ccc(N4CCN(C)CC4)cc3)n2)c(OC)c1
ΔTm [1]: 9.28 °C
ΔTm [2]: -0.9 °C
ΔTm [3]: 0.75 °C
ΔTm [4]: 0.09 °C
ΔTm [5]: 1.59 °C
ΔTm [6]: 0.08 °C
ΔTm [7]: 0.66 °C
ΔTm [8]: -0.91 °C

Nc1cc2c3c(c1)C(c1ccccc1)=N[C@@H](NC(=O)c1cccnc1)C(=O)N3CC2
ΔTm [1]: 0.6 °C
ΔTm [2]: -0.29 °C
ΔTm [3]: 0.3 °C
ΔTm [4]: -0.17 °C
ΔTm [5]: -0.38 °C
ΔTm [6]: 0.37 °C
ΔTm [7]: -2.21 °C
ΔTm [8]: -0.79 °C

CN1[C@@H]2CC[C@H]1C[C@@H](OC(c1ccc(F)cc1)c1ccc(F)cc1)C2
ΔTm [1]: 0.58 °C
ΔTm [2]: -2.87 °C
ΔTm [3]: 0.08 °C
ΔTm [4]: -0.16 °C
ΔTm [5]: -0.54 °C
ΔTm [6]: 0.11 °C
ΔTm [7]: -2.6 °C
ΔTm [8]: -0.2 °C

CC(=O)Nc1ccc(OC[C@](C)(O)C(=O)Nc2ccc([N+](=O)[O-])c(C(F)(F)F)c2)cc1
ΔTm [1]: 0.78 °C
ΔTm [2]: -0.77 °C
ΔTm [3]: 0.35 °C
ΔTm [4]: 0.23 °C
ΔTm [5]: 0.71 °C
ΔTm [6]: -0.26 °C
ΔTm [7]: -0.03 °C
ΔTm [8]: 0.02 °C

COc1cc(C)[nH]c(=O)c1CNC(=O)c1c(C)n([C@H](C)C2CCOCC2)c2ccccc12
ΔTm [1]: 0.28 °C
ΔTm [2]: -1.94 °C
ΔTm [3]: 0.11 °C
ΔTm [4]: 0.07 °C
ΔTm [5]: -0.59 °C
ΔTm [6]: -0.18 °C
ΔTm [7]: -0.23 °C
ΔTm [8]: -0.56 °C

C(=C\c1ccccc1)/CN1CCN(CCOC(c2ccccc2)c2ccccc2)CC1
ΔTm [1]: 0.28 °C
ΔTm [2]: -3.78 °C
ΔTm [3]: -0.38 °C
ΔTm [4]: -0.31 °C
ΔTm [5]: -0.82 °C
ΔTm [6]: 0.07 °C
ΔTm [7]: -2.65 °C
ΔTm [8]: -2.32 °C

CC(C)=C[C@H]1C[C@H](C)[C@]2(CC[C@]3(C)C[C@H]4[C@H](C(=O)C[C@@]4(C)O)/C(C=O)=C\C[C@H]32)O1
ΔTm [1]: -0.34 °C
ΔTm [2]: -1.06 °C
ΔTm [3]: -0.29 °C
ΔTm [4]: -0.36 °C
ΔTm [5]: -0.53 °C
ΔTm [6]: -0.16 °C
ΔTm [7]: -1.12 °C
ΔTm [8]: -1.12 °C

COc1cc(O)c2c(c1)/C=C\C[C@H](O)[C@H](O)C(=O)/C=C\C[C@H](C)OC2=O
ΔTm [1]: 6.88 °C
ΔTm [2]: -0.9 °C
ΔTm [3]: 0 °C
ΔTm [4]: 0.3 °C
ΔTm [5]: 0 °C
ΔTm [6]: 0 °C
ΔTm [7]: 0 °C
ΔTm [8]: -0.14 °C

CCO/N=C1\c2ccccc2-c2nc(C#N)c(C#N)nc21
ΔTm [1]: 0.39 °C and 0.29 °C
ΔTm [2]: -1.18 °C and -1.1 °C
ΔTm [3]: 0.59 °C and 0.08 °C
ΔTm [4]: -1.52 °C and -1.06 °C
ΔTm [5]: 0.4 °C and -0.71 °C
ΔTm [6]: -0.11 °C and -0.98 °C
ΔTm [7]: -2.42 °C and -1.91 °C
ΔTm [8]: 0.92 °C and 0.33 °C

O=C1Cc2cc(C(=O)N[C@@H]3C[C@H]4CC[C@@H](C3)N4S(=O)(=O)CC3CCN(CCCC(F)(F)F)CC3)c(Cl)cc2N1
ΔTm [1]: -0.02 °C
ΔTm [2]: -1.65 °C
ΔTm [3]: 0.34 °C
ΔTm [4]: 0.08 °C
ΔTm [5]: -1.14 °C
ΔTm [6]: -0.31 °C
ΔTm [7]: -0.32 °C
ΔTm [8]: -1.38 °C

Fc1ccc(C(OCCN2CCN(CCCc3ccccc3)CC2)c2ccc(F)cc2)cc1
ΔTm [1]: 0.53 °C
ΔTm [2]: -4.03 °C
ΔTm [3]: -0.37 °C
ΔTm [4]: -0.45 °C
ΔTm [5]: -0.66 °C
ΔTm [6]: 0.05 °C
ΔTm [7]: -2.65 °C
ΔTm [8]: -0.53 °C

O=C(NNc1ccccn1)c1ccccn1
ΔTm [1]: 0.12 °C
ΔTm [2]: -1.77 °C
ΔTm [3]: -0.03 °C
ΔTm [4]: -0.33 °C
ΔTm [5]: -0.62 °C
ΔTm [6]: 0.17 °C
ΔTm [7]: -0.43 °C
ΔTm [8]: 0.92 °C

C/C(=N\NC(=O)c1cccc(S(=O)(=O)N2CCOCC2)c1)c1cc(Cl)ccc1O
ΔTm [1]: 0.81 °C
ΔTm [2]: -2.01 °C
ΔTm [3]: 0.83 °C
ΔTm [4]: 0.6 °C
ΔTm [5]: 1.53 °C
ΔTm [6]: 0.14 °C
ΔTm [7]: -0.56 °C
ΔTm [8]: 2.31 °C

N#Cc1nc2c(nc1C#N)-c1ccccc1C2=NOCc1ccccc1
ΔTm [1]: 0.19 °C
ΔTm [2]: 1.2 °C
ΔTm [3]: 3.11 °C
ΔTm [4]: -0.93 °C
ΔTm [5]: 0.13 °C
ΔTm [6]: -0.23 °C
ΔTm [7]: -1.52 °C
ΔTm [8]: 1.99 °C

C=Cc1cc(C(=O)Nc2ccc(C(=N)N)cc2)c(-c2ccc(C(=O)NCC3CC3)nc2C(=O)O)cc1OC
ΔTm [1]: 0.26 °C
ΔTm [2]: -1.29 °C
ΔTm [3]: 0.57 °C
ΔTm [4]: 0.02 °C
ΔTm [5]: -0.41 °C
ΔTm [6]: 0.21 °C
ΔTm [7]: -1.17 °C
ΔTm [8]: 0.42 °C

CCOC(=O)c1ccc(-c2ccc(OC(=O)N(C)Cc3cccc(-c4ccncc4)c3)cc2)cc1
ΔTm [1]: 1.38 °C
ΔTm [2]: -2.49 °C
ΔTm [3]: 0.29 °C
ΔTm [4]: -0.29 °C
ΔTm [5]: -4.12 °C
ΔTm [6]: 0.21 °C
ΔTm [7]: -1.65 °C
ΔTm [8]: -0.65 °C

Cc1ccc(N2C(=O)/C(=C/C=C/c3ccco3)C(=O)NC2=S)cc1Cl
ΔTm [1]: 0.75 °C
ΔTm [2]: -2.47 °C
ΔTm [3]: -0.73 °C
ΔTm [4]: 0.31 °C
ΔTm [5]: -1.52 °C
ΔTm [6]: -1.33 °C
ΔTm [7]: -0.68 °C
ΔTm [8]: -2.21 °C

O=[N+]([O-])c1cc(O)c(O)c([N+](=O)[O-])c1
ΔTm [1]: 0.3 °C
ΔTm [2]: 2.94 °C
ΔTm [3]: 1.19 °C
ΔTm [4]: -0.22 °C
ΔTm [5]: -0.11 °C
ΔTm [6]: 0.24 °C
ΔTm [7]: 0.17 °C
ΔTm [8]: 3.59 °C

N#Cc1ccc(N2N=C3c4ccc(C(=O)O)cc4CC[C@@H]3[C@@H]2C2CCCC2)cc1Cl
ΔTm [1]: -2.47 °C
ΔTm [2]: 0 °C
ΔTm [3]: -2.04 °C
ΔTm [4]: -4.9 °C
ΔTm [5]: 0 °C
ΔTm [6]: -9.49 °C
ΔTm [7]: 0.42 °C
ΔTm [8]: 1.43 °C

CCS(=O)(=O)N1CCC([C@@H](C)n2c(C)c(C(=O)NCc3c(OC)cc(C)[nH]c3=O)c3ccccc32)CC1
ΔTm [1]: 0.06 °C
ΔTm [2]: -2.35 °C
ΔTm [3]: 0.2 °C
ΔTm [4]: 0.01 °C
ΔTm [5]: -0.39 °C
ΔTm [6]: -0.34 °C
ΔTm [7]: -0.26 °C
ΔTm [8]: -1 °C
